Results taken from PubChem BioAssay AID504332 (National Center for Advancing Translational Sciences (NCATS), 2011).
The whole screen tested about 350,000 compounds, of which about 31,000 (8.9%) were called active. A call without a number means that no potency is given here. Roughly 15% stayed inconclusive and do not appear here. Many of the other results were omitted from the sample, so actives are more common in it than they were. Values without a mark were called inactive. Calls follow the shape of the dose curve; as a rule, active = well fitted inhibition curve with a large enough effect; inconclusive = small, poorly fitted or top-dose-only effect; inactive = no such curve, though single readings can be large or run the other way.

Target: Histone-lysine N-methyltransferase EHMT2 (Homo sapiens) (UniProt Q96KQ7)
Assay: qHTS Assay for Inhibitors of Histone Lysine Methyltransferase G9a; also: nearly all actives have a fitted effect of over 75% in size
Conditions: G9a H3K9 monomethylation, AlphaScreen, 2 h; series mostly up to 59 µM
Method in brief: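 AlphaScreen detection with an anti-monomethyl H3K9 antibody quantified product after a 2 h room-temperature reaction containing 500 nM biotinylated H3K9 peptide, 20 µM SAM and 20 nM enzyme, which had been preincubated 15 min with compound.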
Potency is read from the fitted curve at half-maximal effect.

Sequence of Histone-lysine N-methyltransferase EHMT2 (Homo sapiens) (Q96KQ7 913-1193 limits assumed): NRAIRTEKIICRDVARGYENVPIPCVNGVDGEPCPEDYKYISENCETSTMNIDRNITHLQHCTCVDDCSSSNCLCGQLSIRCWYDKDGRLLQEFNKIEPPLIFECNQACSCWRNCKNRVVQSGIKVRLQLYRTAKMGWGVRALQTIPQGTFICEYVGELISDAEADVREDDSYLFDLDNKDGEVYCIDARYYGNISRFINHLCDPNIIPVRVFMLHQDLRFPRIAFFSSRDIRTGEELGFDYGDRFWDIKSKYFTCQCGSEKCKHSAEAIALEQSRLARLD

Row | SMILES | Potency | activity, negative = inhibition
1 | Cc1c(C(=O)CN2CCOCC2)[nH]c2ccccc12 | 39.8 µM (active) | –
2 | CCN(CC)c1ccc(NC(=O)C2CCC(CNc3c(N4CCCC4)c(=O)c3=O)CC2)c(C)c1 (configuration not stated) | 39.8 µM (active) | –
3 | O=C(CN1C(=O)COc2ccccc21)Nc1ccc(F)cc1 | 31.6 µM (active) | –
4 | CC1CCN(S(=O)(=O)c2nnc(NC(=O)COc3ccccc3F)s2)CC1 | – | -0.0742% [at 102 µM]
5 | COc1ccc(S(=O)(=O)N2CCCC(C(=O)N3CCN(C)CC3)C2)cc1C (configuration not stated) | inactive | –
6 | O=C(CCN1C(=O)/C(=C/c2cccs2)SC1=S)NNC(=O)c1cccc(O)c1 | inactive | –
7 | COc1ccccc1N=Cc1c(O)c2ccccc2oc1=O | inactive | –
8 | O=C(NCCc1ccccc1)C1CCN(S(=O)(=O)c2ccc(Br)s2)CC1 | inactive | –
9 | COc1ccccc1-n1c(-c2ccc(C)cc2)cn2c3c(=O)n(C)c(=O)n(C)c3nc12 | inactive | –
10 | O=C(Nc1ccccc1)OCc1cc(-c2ccc(Cl)cc2)on1 | inactive | –
11 | CN(Cc1ccccc1F)C(=O)C(Cc1ccccc1)NC(=O)c1ccccc1 (configuration not stated) | – | 8.33% [at 102 µM]
12 | CC1=CC(C)(C)Nc2ccc(OC(=O)CN3C(=O)C4CCCCC4C3=O)cc21 (configuration not stated) | inactive | –
13 | O=C(NCCc1ccccc1)c1ccc2c(c1)N(Cc1ccccc1)C(=O)c1ccccc1S2(=O)=O | inactive | –
14 | CC(C)(C)C1CCc2c(sc(NC(=O)c3ccccc3F)c2C(=O)N2CCCCC2)C1 (configuration not stated) | inactive | –
15 | CC(=O)Nc1ccc(NC(=O)c2cc3sccc3n2Cc2ccc(F)cc2)cc1 | inactive | –
16 | COc1cccc(CN2CCc3nc(SCC(=O)Nc4ccccc4)[nH]c(=O)c3C2)c1 | inactive | –
17 | COc1cc(NC(=O)c2cccnc2SC)cc(OC)c1 | inactive | –
18 | Cc1cc(-c2n[nH]c(=S)n2/N=C/c2ccco2)n[nH]1 | – | -104% [at 12.7 µM]
19 | COc1cccc(C(=O)NCC(=O)OCc2cc(=O)n3ccsc3n2)c1 | inactive | –
20 | CCS(=O)(=O)N1CCc2cc(C(=O)NCc3ccc(OC)cc3)ccc21 | inactive | –
21 | CCc1ccccc1NC(=O)N1CCC2(CC1)Oc1ccccc1C(=O)N2Cc1ccccc1F | inactive | –
22 | CCc1ccc(CNC(=O)c2ccc(CS(=O)c3ccc(Br)cc3)o2)cc1 (configuration not stated) | inactive | –
23 | COc1cccc(-c2nc(CS(=O)(=O)CC(=O)NCCc3ccc(OC)c(OC)c3)c(C)o2)c1 | inactive | –
24 | CCC(Cc1ccccc1)NC(=O)C1CCCCC1 (configuration not stated) | inactive | –
25 | Cc1nnc(NC(=O)/C=C/c2ccco2)s1 | 31.6 µM (active) | –

Row | SMILES | Potency | activity, negative = inhibition
26 | Cc1nnc(SCC(=O)NCc2ccccc2Cl)c2nn(-c3ccccc3)c(C)c12 | inactive | –
27 | CN1CCN(S(=O)(=O)c2ccc(Nc3ccc(F)cc3)nc2)CC1 | inactive | –
28 | COc1ccc(CSc2nc(N3CCOCC3)c3c(c2C#N)CC(C)(C)OC3)cc1 | inactive | –
29 | O=C(CCc1ccccc1)NCc1ccc2c(c1)CCN2C(=O)c1ccccc1 | inactive | –
30 | COc1cc(NC(=O)c2cc(C3CC3)nc3c2c(C)nn3-c2ccccc2)cc(OC)c1 | inactive | –
31 | CCOc1cc2[nH]c(=O)n(Cc3ccc(C(=O)NCCN(CC)CC)cc3)c(=O)c2cc1OCC | inactive | –
32 | COc1ccccc1NC(=O)C1=C(C)NC2=C(C(=O)CCC2)C1c1ccc(C)o1 (configuration not stated) | 50.1 µM (active) | –
33 | O=C(OCCN=C1NS(=O)(=O)c2ccccc21)c1cccc([N+](=O)[O-])c1 | – | 27.8% [at 102 µM]
34 | Cc1cc(OCCN2CCCC2)ccc1C(C)C | 8.91 µM (active) | –
35 | CCOC(=O)N1CCc2c(sc3c2C(=O)NC(c2ccccc2F)N3)C1 (configuration not stated) | inactive | –
36 | COc1ccc(Cn2ccn(CC(=O)Nc3cc(C)ccc3C)c(=O)c2=O)cc1 | inactive | –
37 | O=C(c1ccccc1)c1ccc2nc(N3CCCCC3)c3nncn3c2c1 | 44.7 µM (active) | –
38 | Nc1nc(SCC(=O)Nc2ccc(Cl)cc2C(F)(F)F)n[nH]1 | inactive | –
39 | CCC(=O)c1ccc(OCC(=O)OCC(=O)NC2CCCCCC2)cc1 | inactive | –
40 | O=C(CSc1cccc[n+]1[O-])c1ccc(Cl)cc1 | 4.47 µM (active) | –
41 | Cn1cccc1C(=O)N1CCc2ccccc2C1 | 2 µM (active) | –
42 | Cc1ccc(Oc2c(C(F)(F)F)oc3c(CN4CCCCC4)c(O)ccc3c2=O)cc1 | inactive | –
43 | Cn1c(=O)oc2cc(S(=O)(=O)CCC(=O)NCCc3ccc(Cl)cc3)ccc21 | inactive | –
44 | O=C(NC1CCCCCC1)C1CCN(C(=O)c2ccc(Cl)cc2)CC1 | – | 6.11% [at 12.7 µM]
45 | Cc1cc(/C=C2/SC(=O)N(CC(=O)N3CCCC3)C2=O)ccc1N1CCOCC1 | inactive | –
46 | CCCCn1cc(S(=O)(=O)c2ccc(OCC)cc2)c(=O)c2cc(OC)c(OC)cc21 | inactive | –
47 | CCOC(=O)CNc1nc(Cl)nc(Nc2ccccc2)n1 | inactive | –
48 | Cc1ccc(C(=O)N2CC(=O)Nc3ccccc32)o1 | inactive | –
49 | Cc1ccc(NC(=O)CN(C)C(=O)Cn2nnc(-c3ccccc3)n2)cc1 | inactive | –
50 | CC(C)CC(=O)NC(=S)NNC(=O)c1cccc([N+](=O)[O-])c1 | 22.4 µM (active) | –

Row | SMILES | Potency | activity, negative = inhibition
51 | CCOc1ccc(C2C(C(=O)Nc3ccc(Cl)cc3)=C(C)Nc3nc(C(F)(F)F)nn32)cc1 (configuration not stated) | inactive | –
52 | COc1ccc(Cn2c(=O)n(-c3ccccc3C)c(=O)c3c4c(sc32)CN(C(C)=O)CC4)cc1 | inactive | –
53 | CN(CC(=O)Nc1ccc(Cl)c(C(F)(F)F)c1)C(=O)CCC(=O)c1ccccc1 | inactive | –
54 | CCCCOc1ccc(CSC(=N)N)cc1[N+](=O)[O-] | – | 7.15% [at 12.7 µM]
55 | CCOc1ccccc1/C=c1\sc2nc(-c3ccco3)nn2c1=O | 35.5 µM (active) | –
56 | Cc1coc2c(O)cc3c(c12)OC1(N2CCCCC2)C(=O)NCCCC31 (configuration not stated) | 7.94 µM (active) | –
57 | Clc1ccc(C2=CSC3=Nc4cccc5cccc(c45)N23)cc1 | 3.55 µM (active) | –
58 | COc1ccc(S(=O)(=O)N2CCCCC2)cc1NC(=O)COc1ccccc1 | – | -9.48% [at 2.33 µM]
59 | COC(=O)C1=C(C)NC(=O)/C1=C/c1ccc(CNS(=O)(=O)c2ccc(C)cc2)o1 | 50.1 µM (active) | –
60 | Cc1n[nH]c(=O)c2c(NC(=O)CSc3cc(Cl)ccc3Cl)oc(C)c12 | – | 18.3% [at 2.33 µM]
61 | CCC(=O)N1N=C(c2ccc(OC)cc2)CC1c1cn(-c2ccccc2)nc1-c1cccs1 (configuration not stated) | inactive | –
62 | CCCCN1C(=O)/C(=C/C=C2/C=Cc3ccccc3N2CC)SC1=S | – | 7.58% [at 102 µM]
63 | CCOC(=O)c1ccc(NC(=O)c2csc3c2CCCCC3)cc1 | inactive | –
64 | C#CCOc1ccc(/C=C2/C(=O)ON=C2C)cc1OCC | 39.8 µM (active) | –
65 | CCOC(=O)c1ccc(CN(Cc2ccccc2)S(=O)(=O)c2ccc(Cl)cc2)cc1 | inactive | –
66 | CCOc1ccc(Nc2oc(/C=C/c3ccc(F)cc3)nc2C#N)cc1 | inactive | –
67 | CC(=O)Nc1cccc(C(=O)Nc2nc(C)cs2)c1 | inactive | –
68 | C/C(=N\OC(=O)c1ccccc1)c1c(C)nc2cc(C)ccn12 | 50.1 µM (active) | –
69 | O=C(Nc1ccccc1C(=O)N1CCCCC1)c1ccco1 | inactive | –
70 | O=C(N/N=C/c1c[nH]c2ccccc12)c1ccccc1O | inactive | –
71 | O=C(CN1CCC(O)(c2ccccc2)CC1)Nc1ccc2c(c1)OCCO2 | inactive | –
72 | COc1ccc(-c2nc3ccccc3n2CCC(C)C)cc1OC | – | -2.19% [at 102 µM]
73 | Cc1ccc(OCCSc2nc(C)c(Cc3ccccc3)c(=O)[nH]2)cc1 | inactive | –
74 | COc1cc(OC)c(-n2c(C)cc(C=O)c2C)cc1Cl | inactive | –
75 | COC(=O)[C@@H](NC(=O)Nc1cc(Cl)ccc1C)C(C)C | inactive | –

Row | SMILES | Potency | activity, negative = inhibition
76 | Cn1cc(/C=C/c2nc3ccccc3c(=O)n2-c2cccc([N+](=O)[O-])c2)c2ccccc21 | inactive | –
77 | Cc1cccc(NC(=S)Nc2ccc(Cl)c(Cl)c2)c1 | inactive | –
78 | O=[N+]([O-])c1c(NCCO)cc(Sc2nc3ccccc3s2)c2nonc12 | 3.55 µM (active) | –
79 | CCc1ccc(NC(=O)C2CCCN2S(=O)(=O)c2ccc3nc(-c4ccccc4)[nH]c3c2)cc1 (configuration not stated) | inactive | –
80 | O=C1N(Cc2ccccc2)c2ccc(Cl)cc2C1(O)c1c[nH]c2ccccc12 (configuration not stated) | inactive | –
81 | COc1ccc(CNC(=O)CSc2n[nH]c(N)n2)cc1OC | 79.4 µM (active) | –
82 | COc1cc(NS(=O)(=O)c2ccc3c(c2)OCC(C(=O)N2CCCC2)O3)cc(OC)c1 (configuration not stated) | inactive | –
83 | COC(=O)c1ccc(COC(=O)c2cnc(Cl)c(Cl)c2)cc1 | – | 17.8% [at 102 µM]
84 | COc1cc(OC)cc(C(=O)Nc2cc3nn(-c4ccccc4)nc3cc2Cl)c1 | inactive | –
85 | COc1ccccc1C(=O)NNC(=O)CCN1C(=O)/C(=C\c2ccccc2)SC1=S | inactive | –
86 | O=C(CC1Nc2ccccc2NC1=O)Nc1ccccc1NC(=O)CC1Nc2ccccc2NC1=O (configuration not stated) | inactive | –
87 | O=C(c1cccc(Cl)c1)N1CCN(CCc2ccncc2)CC1 | inactive | –
88 | O=c1cc(CO)oc(C(Nc2cccc([N+](=O)[O-])c2)c2ccccn2)c1O (configuration not stated) | 0.794 µM (active) | –
89 | Cn1c(SCC(=O)NC2CCCCC2)nnc1-c1ccc(N)cc1 | – | -1.06% [at 102 µM]
90 | COc1ccc(-n2nc3c(c2NC(=O)c2ccc(N4C(=O)CCC4=O)cc2)CSC3)cc1 | inactive | –
91 | CCCN(CCC)C(=O)C1CCCN(c2ncnc3c2nc2n3CCCCC2)C1 (configuration not stated) | inactive | –
92 | O=C(CSc1nc(Nc2ccc(F)c(F)c2)c2ccccc2n1)c1ccc(Cl)cc1 | inactive | –
93 | CCOC(=O)c1c(NC(=O)c2ccc(S(=O)(=O)N3CCCC(C)C3)cc2)sc2c1CCN(C(C)C)C2 (configuration not stated) | inactive | –
94 | NS(=O)(=O)c1cc(C(=O)OCC(=O)NNC(=O)c2ccccc2)ccc1Cl | inactive | –
95 | CCOCCCNC(=O)c1c(NC(=O)Cc2coc3c(C)c(C)ccc23)sc2c1CCC2 | inactive | –
96 | CCOC(=O)c1ccc(NC(=O)c2c(NCc3cccc(OC)c3)sc3c2CCC3)cc1 | 7.94 µM (active) | –
97 | CCOC(=O)Cn1c(=O)n(Cc2ccc(OC)cc2)c(=O)c2cccnc21 | inactive | –
